Test results from PubChem BioAssay (Tox21).
Records with an inconclusive call do not appear. Active and inactive are the calls of the source. Unless noted, the call rests on the fitted dose curve; in most records, active means well fitted curve in the direction sought with a large enough effect in the repeat runs; inconclusive means weak or mixed curves; inactive means no such curve, though single readings can be large; an effect the other way counts as inactive or inconclusive.

Tests used:
[1] = target: Estrogen receptor beta (Homo sapiens) (UniProt Q92731); test: qHTS assay to identify small molecule agonists of the estrogen receptor beta (ER-beta) signaling pathway (AID 1259377; active means well fitted activation curve with a large enough effect in the signal ratio in the repeat runs, not every such curve was filed as active; the % refers to the signal ratio)
Sequence of Estrogen receptor beta (Homo sapiens) (Q92731 whole entry, looked up): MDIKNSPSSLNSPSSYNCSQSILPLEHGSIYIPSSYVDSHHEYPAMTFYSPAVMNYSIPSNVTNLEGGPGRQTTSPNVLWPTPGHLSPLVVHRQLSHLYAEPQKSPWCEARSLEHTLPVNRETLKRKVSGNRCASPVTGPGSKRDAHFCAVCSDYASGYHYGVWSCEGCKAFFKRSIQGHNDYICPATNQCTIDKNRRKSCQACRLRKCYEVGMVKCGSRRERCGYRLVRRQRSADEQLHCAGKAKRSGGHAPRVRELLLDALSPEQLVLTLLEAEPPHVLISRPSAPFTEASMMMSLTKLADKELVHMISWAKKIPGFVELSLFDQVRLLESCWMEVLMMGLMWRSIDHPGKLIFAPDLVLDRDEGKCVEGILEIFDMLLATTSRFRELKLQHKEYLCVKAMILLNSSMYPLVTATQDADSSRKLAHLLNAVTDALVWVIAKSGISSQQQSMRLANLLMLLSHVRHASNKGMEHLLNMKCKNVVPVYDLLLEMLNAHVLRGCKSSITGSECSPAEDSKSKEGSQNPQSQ
How it was run: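 HEK293T ER-beta-UAS-bla; 2% charcoal-stripped FBS; cells pre-incubated 6 hr, compound 16 hr, 37C/5% CO2; LiveBLAzer B/G FRET substrate 2 h RT; fluorescence intensity read.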

[2] = target: Estrogen receptor beta (Homo sapiens) (UniProt Q92731); test: qHTS assay to identify small molecule antagonists of the estrogen receptor beta (ER-beta) signaling pathway (AID 1259378; active means well fitted inhibition curve with a large enough effect in the signal ratio in the repeat runs, not every such curve was filed as active; the % refers to the signal ratio)
How it was run: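 Antagonist mode: compounds added to beta-lactamase reporter HEK293T ER-beta-UAS cells stimulated with E2 (1nM final), 16 hr at 37C. LiveBLAzer B/G FRET substrate, 2 hours room temperature, fluorescence read-out.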

[3] = qHTS assay to identify small molecule agonists of the androgen receptor (AR) signaling pathway in the presence of an antagonist - cell viability counter screen (AID 1259379);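 further: MDA-kb2 human breast cancer cells carrying an MMTV luciferase reporter; series mostly up to about 92 µM; nearly all actives have a fitted effect of over 25% in size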
How it was run: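 Cells: MDA-kb2 (MMTV-luc, AR and GR elements), 3,000/well, 5 hr settle. Added: nilutamide 3.0uM final, then compounds (15 conc.). Incubation: 16 hr, 37C, no CO2. Read-out: CellTiter-Fluor, 1 hr, fluorescence.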

[4] = qHTS assay to identify small molecule agonists of the estrogen receptor beta (ER-beta) signaling pathway - cell viability counter screen (AID 1259380); further: nearly all actives have a fitted effect of over 30% in size
How it was run: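 HEK293T ER-beta-UAS-bla; 2% CS-FBS; 6 hr pre-plate, 16 hr cpd at 37C/5% CO2; LiveBLAzer read first, then CellTiter-Glo 30 min RT, luminescence.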

[5] = qHTS assay to identify small molecule antagonists of the estrogen receptor beta (ER-beta) signaling pathway - cell viability counter screen (AID 1259382);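 further: HEK293T cells carrying ER-beta-UAS-bla reporter stimulated with estradiol; series mostly up to about 92 µM; nearly all actives have a fitted effect of over 55% in size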
How it was run: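 Cells: ER-beta-UAS-bla HEK293T, 2,000/well, 2% CS-FBS, 6 hr settle. Cpd + E2 (1nM final), 16 hr, 37C/5% CO2. Bla FRET substrate 2 hr RT, then CellTiter-Glo 30 min RT, luminescence.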

[6] = target: Estrogen receptor (Homo sapiens) (UniProt P03372); test: qHTS assay to identify small molecule agonists of the estrogen receptor alpha (ER-alpha) signaling pathway in the presence of an antagonist (AID 1259383; calls by dose curve; further: top concentration of the series differs between compounds; nearly all actives have a fitted effect of over 15% in size)
Sequence of Estrogen receptor (Homo sapiens) (P03372 whole entry, looked up): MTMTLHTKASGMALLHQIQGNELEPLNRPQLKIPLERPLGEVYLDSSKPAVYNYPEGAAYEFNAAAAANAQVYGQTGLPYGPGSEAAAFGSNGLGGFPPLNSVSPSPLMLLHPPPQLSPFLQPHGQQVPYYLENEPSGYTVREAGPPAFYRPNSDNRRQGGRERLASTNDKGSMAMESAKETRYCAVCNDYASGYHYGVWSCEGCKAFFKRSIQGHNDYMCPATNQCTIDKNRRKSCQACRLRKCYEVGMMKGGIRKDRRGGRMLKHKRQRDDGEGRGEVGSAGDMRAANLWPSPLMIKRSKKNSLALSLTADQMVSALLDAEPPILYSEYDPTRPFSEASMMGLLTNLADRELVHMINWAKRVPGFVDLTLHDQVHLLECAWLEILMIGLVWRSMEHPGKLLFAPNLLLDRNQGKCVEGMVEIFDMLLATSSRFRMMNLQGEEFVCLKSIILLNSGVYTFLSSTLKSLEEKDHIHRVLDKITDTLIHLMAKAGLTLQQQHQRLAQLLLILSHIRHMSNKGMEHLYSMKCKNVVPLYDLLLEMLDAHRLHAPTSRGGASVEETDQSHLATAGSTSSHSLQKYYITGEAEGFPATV
How it was run: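 VM7Luc4E2, endog. ER-alpha + 4×ERE-luc; charcoal-stripped FBS, phenol red-free, 5 d; 24hr plating; +10.0nM ICI-182,780 (final); cpds 15 conc, 22hr, 37C/5% CO2; ONE-Glo luminescence.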

[7] = qHTS assay to identify small molecule agonists or antagonists of the thyroid stimulating hormone receptor (TSHR) signaling pathway - wild type cell line counter screen (AID 1259384; calls by dose curve)
How it was run: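 Counter screen in untransfected Hek293: compounds (15-point titration, triplicate) plus phosphodiesterase inhibitor Ro20-1724 added after 18 h plating; 30 min RT. Intracellular cAMP via competitive d2/cryptate immunoassay, 1 h incubation.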

[8] = target: Thyrotropin receptor (Homo sapiens) (UniProt P16473); test: qHTS assay to identify small molecule antagonists of the thyroid stimulating hormone receptor (TSHR) signaling pathway (AID 1259385; calls by dose curve; further: nearly all actives have a fitted effect of over 20% in size)
Sequence of Thyrotropin receptor (Homo sapiens) (P16473 whole entry, looked up): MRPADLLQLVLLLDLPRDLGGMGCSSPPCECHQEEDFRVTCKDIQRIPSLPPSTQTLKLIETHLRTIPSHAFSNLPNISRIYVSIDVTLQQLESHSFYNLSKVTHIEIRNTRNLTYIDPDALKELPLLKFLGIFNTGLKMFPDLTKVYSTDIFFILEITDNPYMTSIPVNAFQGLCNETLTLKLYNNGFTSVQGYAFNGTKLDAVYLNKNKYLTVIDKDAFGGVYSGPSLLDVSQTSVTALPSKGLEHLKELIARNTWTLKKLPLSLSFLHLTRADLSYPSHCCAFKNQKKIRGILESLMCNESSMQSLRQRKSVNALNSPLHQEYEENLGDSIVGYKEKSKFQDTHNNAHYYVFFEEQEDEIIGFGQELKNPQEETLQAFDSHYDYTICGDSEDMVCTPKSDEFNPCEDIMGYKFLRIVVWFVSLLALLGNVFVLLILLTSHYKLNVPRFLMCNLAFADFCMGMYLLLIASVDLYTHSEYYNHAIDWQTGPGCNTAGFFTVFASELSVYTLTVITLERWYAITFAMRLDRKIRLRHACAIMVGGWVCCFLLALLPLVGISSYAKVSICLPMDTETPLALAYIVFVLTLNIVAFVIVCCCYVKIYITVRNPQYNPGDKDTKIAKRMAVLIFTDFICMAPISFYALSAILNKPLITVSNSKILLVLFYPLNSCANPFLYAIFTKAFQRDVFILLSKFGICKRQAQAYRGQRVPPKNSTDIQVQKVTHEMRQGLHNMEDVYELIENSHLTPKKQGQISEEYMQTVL
How it was run: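 Antagonist mode: compound-treated TSHR-expressing HEK293 cells were stimulated with 1.5 ng/mL TSH (final) in presence of Ro20-1724 for 30 min at RT. HTRF cAMP detection after 1 h; each compound tested at 15 concentrations, triplicate.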

[9] = qHTS assay to identify small molecule agonists of the estrogen receptor alpha (ER-alpha) signaling pathway in the presence of an antagonist - cell viability counter screen (AID 1259386);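 further: series mostly up to about 92 µM; cells exposed to compounds for 22 h at 37 °C before the viability read; nearly all actives have a fitted effect of over 30% in size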
How it was run: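 VM7Luc4E2, stripped-serum pre-culture 5 d; 24hr plating; +ICI-182,780 10.0nM final; cpds 15 conc, 22hr, 37C/5% CO2; CellTiter-Fluor added at 21hr, fluorescence 1hr later.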

[10] = target: Progesterone receptor (Homo sapiens) (UniProt P06401); test: qHTS assay to identify small molecule agonists of the progesterone receptor (PR) signaling pathway (AID 1346784; calls by dose curve; further: nearly all actives have a fitted effect of over 30% in size)
Sequence of Progesterone receptor (Homo sapiens) (P06401 whole entry, looked up): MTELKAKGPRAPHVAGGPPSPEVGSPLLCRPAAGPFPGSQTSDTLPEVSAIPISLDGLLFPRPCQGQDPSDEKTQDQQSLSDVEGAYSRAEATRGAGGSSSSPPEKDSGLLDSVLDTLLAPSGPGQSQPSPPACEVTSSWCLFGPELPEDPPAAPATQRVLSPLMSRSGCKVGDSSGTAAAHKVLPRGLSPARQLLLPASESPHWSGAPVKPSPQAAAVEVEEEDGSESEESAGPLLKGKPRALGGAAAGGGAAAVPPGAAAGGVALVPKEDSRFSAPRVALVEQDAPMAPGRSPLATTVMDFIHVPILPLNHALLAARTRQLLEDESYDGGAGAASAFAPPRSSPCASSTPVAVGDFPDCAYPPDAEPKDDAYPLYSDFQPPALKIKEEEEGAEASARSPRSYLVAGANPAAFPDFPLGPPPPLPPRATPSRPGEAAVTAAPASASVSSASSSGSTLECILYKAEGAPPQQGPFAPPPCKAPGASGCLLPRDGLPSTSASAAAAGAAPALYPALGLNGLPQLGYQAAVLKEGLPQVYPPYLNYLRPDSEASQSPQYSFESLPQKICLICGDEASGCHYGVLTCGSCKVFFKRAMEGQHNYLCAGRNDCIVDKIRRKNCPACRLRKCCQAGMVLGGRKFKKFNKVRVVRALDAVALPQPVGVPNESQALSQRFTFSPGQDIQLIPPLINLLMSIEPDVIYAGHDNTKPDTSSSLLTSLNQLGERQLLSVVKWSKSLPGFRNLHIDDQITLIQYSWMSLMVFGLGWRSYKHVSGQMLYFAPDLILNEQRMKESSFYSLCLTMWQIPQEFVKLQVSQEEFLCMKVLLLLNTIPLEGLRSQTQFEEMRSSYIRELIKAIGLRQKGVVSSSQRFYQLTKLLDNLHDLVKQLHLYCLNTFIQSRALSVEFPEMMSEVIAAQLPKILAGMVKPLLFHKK
How it was run: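 Beta-lactamase reporter read-out: after 16 hr compound treatment at 37C and a further 2 hr at room temperature with LiveBLAzer B/G FRET substrate, fluorescence was measured in PR-UAS-bla HEK 293T cells grown in 2% charcoal-stripped serum.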

[11] = target: Progesterone receptor (Homo sapiens) (UniProt P06401); test: qHTS assay to identify small molecule antagonists of the progesterone receptor (PR) signaling pathway (AID 1346795; active means well fitted inhibition curve with a large enough effect in the signal ratio in the repeat runs, not every such curve was filed as active; the % refers to the signal ratio)
How it was run: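 Read-out is fluorescence from the LiveBLAzer B/G FRET substrate, cleaved by a UAS-controlled beta-lactamase in PR-UAS-bla HEK293T cells after 16 hr exposure to compound plus 1 nM promegestone (final), followed by 2 hr at room temperature.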

[12] = qHTS assay to identify small molecule antagonists of the progesterone receptor (PR) signaling pathway - cell viability counter screen (AID 1346798);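 further: HEK293T PR-UAS-bla cells stimulated with the agonist R5020; series mostly up to about 92 µM; nearly all actives have a fitted effect of over 50% in size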
How it was run: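 HEK293T PR-UAS-bla, 2% charcoal-stripped FBS; 4 hr pre-plate; cpd + R5020, 16 h 37C; LiveBLAzer read first; then CellTiter-Glo 30 min RT, luminescence.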

[13] = qHTS assay to identify small molecule agonists of the progesterone receptor (PR) signaling pathway - cell viability counter screen (AID 1346799; calls by dose curve; further: nearly all actives have a fitted effect of over 45% in size)
How it was run: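 Luminescence from CellTiter-Glo, added after the beta-lactamase FRET read in the same wells, gave cytotoxicity in PR-UAS-bla HEK293T cells treated with compounds for 16 hr at 37C.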

[14] = qHTS assay to identify small molecule antagonists of the TGF-beta/Smad signaling pathway - cell viability counter screen (AID 1346824); further: nearly all actives have a fitted effect of over 50% in size
How it was run: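 Cytotoxicity counter-screen run in the same wells as the beta-lactamase Smad reporter read: CellTiter-Glo luminescence after 30 min at room temperature. HEK 293T SBE-bla cells had 5 hr compound exposure at 37 C with TGF-beta1 (0.25 ng/mL stock).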

[15] = qHTS assay to identify small molecule agonists of the TGF-beta/Smad signaling pathway - cell viability counter screen (AID 1346829); further: top concentration of the series differs between compounds; nearly all actives have a fitted effect of over 45% in size
How it was run: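 In parallel with the Smad reporter read, viability of HEK 293T cells stably carrying SBE-bla is quantified by ATP luminescence following 5 hr compound treatment.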

[16] = qHTS assay to identify small molecule agonists of the TGF-beta/Smad signaling pathway (AID 1346859; active means well fitted activation curve with a large enough effect in the signal ratio in the repeat runs, not every such curve was filed as active; the % refers to the signal ratio; further: series mostly up to about 77 µM)
How it was run: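 SBE-bla HEK 293T, 4,000 cells/well, plated o/n; cpd in DMSO, 5 hr, 37 C/5% CO2; B/G FRET substrate 2 hr RT; ex 405, em 460/530 nm.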

[17] = Human pregnane X receptor (PXR) small molecule agonists, qHTS cell viability counter screen (AID 1346977); further: nearly all actives have a fitted effect of over 50% in size
How it was run: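 PXR-Luc HepG2, 2,000 cells/well, 5% charcoal-stripped FBS; 5hr settle; cpd 24hr, 37C/5% CO2; CellTiter-Fluor at 23hr, read 1hr later (fluorescence).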

[18] = target: Thyrotropin-releasing hormone receptor (Homo sapiens) (UniProt P34981); test: qHTS assay to identify small molecule antagonists of the thyrotropin-releasing hormone receptor (TRHR) signaling pathway (AID 1346877; active means well fitted inhibition curve with a large enough effect in the repeat runs, not every such curve was filed as active; further: series mostly up to about 51 µM)
Sequence of Thyrotropin-releasing hormone receptor (Homo sapiens) (P34981 whole entry, looked up): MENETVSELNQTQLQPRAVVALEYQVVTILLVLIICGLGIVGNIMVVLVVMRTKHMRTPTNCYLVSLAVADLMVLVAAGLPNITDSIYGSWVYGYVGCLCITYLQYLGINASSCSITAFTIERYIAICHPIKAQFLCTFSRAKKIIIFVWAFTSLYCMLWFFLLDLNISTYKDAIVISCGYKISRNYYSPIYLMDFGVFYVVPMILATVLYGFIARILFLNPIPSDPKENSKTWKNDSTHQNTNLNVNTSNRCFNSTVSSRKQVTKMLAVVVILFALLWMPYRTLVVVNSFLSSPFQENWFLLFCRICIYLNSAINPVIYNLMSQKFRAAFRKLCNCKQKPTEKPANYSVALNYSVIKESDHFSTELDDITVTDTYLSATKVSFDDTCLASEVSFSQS
How it was run: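 Intracellular calcium fluorescence, read kinetically every second over 3 min, reports TRH-evoked signalling in HEK293 cells carrying TRHR. Test compounds were added 5 min ahead of a 1 nM TRH challenge.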

[19] = target: Thyrotropin-releasing hormone receptor (Homo sapiens) (UniProt P34981); test: qHTS assay to identify small molecule agonists of the thyrotropin-releasing hormone receptor (TRHR) signaling pathway (AID 1346891; calls by dose curve; further: series mostly up to about 58 µM)
How it was run: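 Intracellular calcium rise, read as fluorescence every second for 3 min, served as the agonist signal in dye-loaded HEK293 cells expressing TRHR; each compound ran at 15 concentrations in triplicate.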

Measured: Potency

C[Si](C)O[Si](C)C
not listed: [18] | [19]
inactive: all other assays above

COC(=O)NCCC[Si](OC)(OC)OC
not listed: [6] | [11] | [12] | [13]
inactive: all other assays above

C=C(C)C(=O)OCCC[Si](Cl)(Cl)Cl
not listed: [6] | [10] | [13] | [18] | [19]
inactive: all other assays above

C/C=C/c1ccc(OC)c(OC)c1
not listed: [6] | [10] | [11] | [12] | [18] | [19]
inactive: all other assays above
